{"source": "PubChem BioAssay", "note": "Values without a mark were called inactive.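 The calls were made as follows, unless noted: active = RAM network inhibition above 8.4% in each of two replicates, 3 SD over the compound average; inconclusive = above 8.4% inhibition in only one replicate; inactive = 8.4% inhibition or less in each replicate.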"}
{"assay": "RAM pathway blockade in budding yeast – dse1pr::URA3 reporter, 5-FOA selection, pilot screen (AID 869;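 active = inhibition over a set limit, the all-compound mean plus 3 SD, in both replicate runs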;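 also: 0% = DMSO wells with no growth and 100% = 10 µM 1-NA-PP1 with full growth; RAM network block rescues cells from 5-FOA so hits raise OD615 growth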)", "details": "S. cerevisiae dse1pr::URA3 5-FOA growth, OD615, 2 d; at 10 µM; stronger effect = higher value; strain carries analog-sensitive mutant Cbk1 kinase", "units": {"inhibition": "%"}}
{"molecule": "CCOC(=O)N1CCC(NC(=O)CS(=O)(=O)Cc2nc(-c3ccc(C)cc3)oc2C)CC1", "inhibition": 0.44}
{"molecule": "COc1ccc(OC)c(C2CC(=O)N3CN(c4ccccc4F)CSC3=C2C#N)c1", "note": "(stereo not given)", "inhibition": 1.03}
{"molecule": "CC(=O)C1=C(C)N=c2s/c(=C/c3ccc4c(c3)OCO4)c(=O)n2C1c1ccc(N(C)C)cc1", "note": "(stereo not given)", "inhibition": 1.13}
{"molecule": "Cc1c(N=Cc2ccco2)c(=O)n(-c2ccccc2)n1C", "inhibition": 1.39}
{"molecule": "O=S(=O)(c1ccc(Br)cc1)N1CCN(c2cc(-c3ccccc3)nc3ncnn23)CC1", "inhibition": 2.37}
{"molecule": "Cn1c(NC(=O)Cc2cccs2)cc(=O)n(C)c1=O", "inhibition": 1.26}
{"molecule": "CCOC(=O)c1c(NC(C)=O)no[n+]1[O-]", "inhibition": 0.795}
{"molecule": "COc1ccc(N(CC(=O)N2CC=C(c3ccccc3)CC2)S(=O)(=O)c2c(C)noc2C)cc1", "inhibition": 1.41}
{"molecule": "C=CCn1c(C)c(C(C)=O)c(SC)nc1=S", "inhibition": 0.34}
{"molecule": "COc1ccc(N(CC(=O)Nc2cc(OC)ccc2OC)S(=O)(=O)c2c(C)nn(C)c2C)cc1", "inhibition": 1.36}
{"molecule": "COc1ccc(C2C(C(=O)NCCN(C)C)c3ccccc3C(=O)N2C)cc1OC", "note": "(stereo not given)", "inhibition": -0.2}
{"molecule": "CC(C)N1CCc2c(sc(NC(=O)c3ccc(S(=O)(=O)N4CCOCC4)cc3)c2C#N)C1", "inhibition": 0.75}
{"molecule": "COC(=O)c1c(NC(=O)CSc2nnnn2-c2ccccc2)sc2c1CCC(C)C2", "note": "(stereo not given)", "inhibition": 2.46}
{"molecule": "COC(=O)CC1Oc2ccccc2N(Cc2ccccc2)C1=O", "note": "(stereo not given)", "inhibition": 1.56}
{"molecule": "CCCC(=O)Nc1nc2ccc(OC)cc2s1", "inhibition": 0.5}
{"molecule": "CCCCCn1c(CN2CC(C)OC(C)C2)nc2c1c(=O)n(C)c(=O)n2C", "note": "(stereo not given)", "inhibition": 1.86}
{"molecule": "Cc1ccc(C2/C(=C(/O)c3ccc(Br)cc3)C(=O)C(=O)N2Cc2ccco2)o1", "note": "(stereo not given)", "inhibition": 0.82}
{"molecule": "CN1CCN(S(=O)(=O)c2ccc3c4c(cccc24)C(=O)N3)CC1", "inhibition": 1.18}
{"molecule": "c1ccc(Sc2nc(N3CCCCC3)nc(N3CCCCC3)n2)nc1", "inhibition": 0.735}
{"molecule": "O=C(O)CSCCc1ccccn1", "inhibition": 1.27}
{"molecule": "CCCC(=O)N1CC(=O)Nc2ccc(F)cc2C1c1ccccc1", "note": "(stereo not given)", "inhibition": 3.18}
{"molecule": "CCOC1=NC(C(=O)O)c2ccccc2/C(=C(/C)Cl)N1", "note": "(stereo not given)", "inhibition": 0.25}
{"molecule": "COc1ccc(C(=O)NCc2cn3ccsc3n2)cc1OC", "inhibition": 2.29}
{"molecule": "O=C(Nc1cccc(F)c1)c1ccc(S(=O)(=O)N2CCCC2)cc1", "inhibition": 1.78}
{"molecule": "CCN(CC)C(=O)Cn1c(=O)n(-c2ccccc2)c(=O)n1CC(=O)N(CC)CC", "inhibition": 1.29}
{"molecule": "CC1=Nc2ccc(C)cc2N(Cc2ccccc2)C(=O)C1", "inhibition": 0.545}
{"molecule": "CCCN(CCC(=O)Nc1ccccc1F)CC1CC1", "inhibition": 0.64}
{"molecule": "CC(C)c1nnc(NC(=O)c2ccc(S(=O)(=O)N3CCOCC3)cc2)s1", "inhibition": 2.56}
{"molecule": "COc1ccccc1NC(=O)c1ccc(N)cc1", "inhibition": 2.87}
{"molecule": "Cc1cccc(C2CC(c3ccc(F)cc3)Nc3nc(N)nn32)c1", "note": "(stereo not given)", "inhibition": 0.09}
{"molecule": "O=C(Nc1nnc(-c2ccc3c(c2)CCCC3)o1)C1CCCCC1", "inhibition": 3.24}
{"molecule": "O=C(NCCc1csc(-c2cccnc2)n1)c1cccs1", "inhibition": 1.27}
{"molecule": "C=CC1C(N2CCOCC2)C(C)(C)S1(=O)=O", "note": "(stereo not given)", "inhibition": 1.38}
{"molecule": "Cc1ccc2c(c1)NCC(C(=O)NC1CCC(C)CC1)O2", "note": "(stereo not given)", "inhibition": 1}
{"molecule": "Cc1ccc(N2CC(c3nc4ccccc4n3C)CC2=O)cc1C", "note": "(stereo not given)", "inhibition": 0.94}
{"molecule": "CC(=NCCc1ccccc1)C1=C(O)COC1=O", "inhibition": 0.87}
{"molecule": "COC(=O)c1c(-c2ccc(C)cc2)csc1N", "inhibition": -0.61}
{"molecule": "O=C1C(=O)N(CCO)C(c2ccccc2)/C1=C(\\O)c1ccccc1", "note": "(stereo not given)", "inhibition": 1.29}
{"molecule": "CCOc1ccccc1NC(=O)CN(c1cc(C)cc(C)c1)S(=O)(=O)c1c(C)noc1C", "inhibition": 1.51}
{"molecule": "COc1ccc(OCC(=O)Nc2cc(-c3nn4c(C)nnc4s3)ccc2C)cc1", "inhibition": 0.755}
{"assay": "RAM signaling pathway blockade in yeast – S. cerevisiae, Pdr1DBD-CYC8 efflux-inhibited sensitized strain, primary screen (AID 1298);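 also: 0% = DMSO untreated cells without growth and 100% = 10 µM 1-NA-PP1 full growth; higher means more yeast growth rescued from 5-FOA killing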", "details": "S. cerevisiae cbk1-as DSE1-URA3 strain, 5-FOA growth OD615, 2 d; at 50 µM; stronger effect = higher value", "units": {"RAM network inhibition": "%"}}
{"molecule": "CCOC(=O)N1CCC(NC(=O)CS(=O)(=O)Cc2nc(-c3ccc(C)cc3)oc2C)CC1", "RAM network inhibition": 0.36}
{"molecule": "COc1ccc(OC)c(C2CC(=O)N3CN(c4ccccc4F)CSC3=C2C#N)c1", "note": "(stereo not given)", "RAM network inhibition": 8.39}
{"molecule": "CC(=O)C1=C(C)N=c2s/c(=C/c3ccc4c(c3)OCO4)c(=O)n2C1c1ccc(N(C)C)cc1", "note": "(stereo not given)", "RAM network inhibition": 4.19}
{"molecule": "Cc1c(N=Cc2ccco2)c(=O)n(-c2ccccc2)n1C", "RAM network inhibition": 0.89}
{"molecule": "O=S(=O)(c1ccc(Br)cc1)N1CCN(c2cc(-c3ccccc3)nc3ncnn23)CC1", "RAM network inhibition": 2.33}
{"molecule": "Cn1c(NC(=O)Cc2cccs2)cc(=O)n(C)c1=O", "RAM network inhibition": -2.37}
{"molecule": "CCOC(=O)c1c(NC(C)=O)no[n+]1[O-]", "RAM network inhibition": 5.03}
{"molecule": "COc1ccc(N(CC(=O)N2CC=C(c3ccccc3)CC2)S(=O)(=O)c2c(C)noc2C)cc1", "RAM network inhibition": 2.09}
{"molecule": "C=CCn1c(C)c(C(C)=O)c(SC)nc1=S", "RAM network inhibition": 5.32}
{"molecule": "COc1ccc(N(CC(=O)Nc2cc(OC)ccc2OC)S(=O)(=O)c2c(C)nn(C)c2C)cc1", "RAM network inhibition": 0.21}
{"molecule": "COc1ccc(C2C(C(=O)NCCN(C)C)c3ccccc3C(=O)N2C)cc1OC", "note": "(stereo not given)", "RAM network inhibition": 1.92}
{"molecule": "CC(C)N1CCc2c(sc(NC(=O)c3ccc(S(=O)(=O)N4CCOCC4)cc3)c2C#N)C1", "RAM network inhibition": 1.3}
{"molecule": "COC(=O)c1c(NC(=O)CSc2nnnn2-c2ccccc2)sc2c1CCC(C)C2", "note": "(stereo not given)", "RAM network inhibition": 10.1}
{"molecule": "COC(=O)CC1Oc2ccccc2N(Cc2ccccc2)C1=O", "note": "(stereo not given)", "RAM network inhibition": 3.83}
{"molecule": "CCCC(=O)Nc1nc2ccc(OC)cc2s1", "RAM network inhibition": 2.32}
{"molecule": "CCCCCn1c(CN2CC(C)OC(C)C2)nc2c1c(=O)n(C)c(=O)n2C", "note": "(stereo not given)", "RAM network inhibition": 1.97}
{"molecule": "Cc1ccc(C2/C(=C(/O)c3ccc(Br)cc3)C(=O)C(=O)N2Cc2ccco2)o1", "note": "(stereo not given)", "RAM network inhibition": -1.74}
{"molecule": "CN1CCN(S(=O)(=O)c2ccc3c4c(cccc24)C(=O)N3)CC1", "RAM network inhibition": 1.28}
{"molecule": "c1ccc(Sc2nc(N3CCCCC3)nc(N3CCCCC3)n2)nc1", "RAM network inhibition": 4.97}
{"molecule": "O=C(O)CSCCc1ccccn1", "RAM network inhibition": 4.45}
{"molecule": "CCCC(=O)N1CC(=O)Nc2ccc(F)cc2C1c1ccccc1", "note": "(stereo not given)", "RAM network inhibition": 3.75}
{"molecule": "CCOC1=NC(C(=O)O)c2ccccc2/C(=C(/C)Cl)N1", "note": "(stereo not given)", "RAM network inhibition": 2.78}
{"molecule": "COc1ccc(C(=O)NCc2cn3ccsc3n2)cc1OC", "RAM network inhibition": 2.63}
{"molecule": "O=C(Nc1cccc(F)c1)c1ccc(S(=O)(=O)N2CCCC2)cc1", "RAM network inhibition": -0.43}
{"molecule": "CCN(CC)C(=O)Cn1c(=O)n(-c2ccccc2)c(=O)n1CC(=O)N(CC)CC", "RAM network inhibition": 1.08}
{"molecule": "CC1=Nc2ccc(C)cc2N(Cc2ccccc2)C(=O)C1", "RAM network inhibition": 2.83}
{"molecule": "CCCN(CCC(=O)Nc1ccccc1F)CC1CC1", "RAM network inhibition": -0.31}
{"molecule": "CC(C)c1nnc(NC(=O)c2ccc(S(=O)(=O)N3CCOCC3)cc2)s1", "RAM network inhibition": 6.74}
{"molecule": "COc1ccccc1NC(=O)c1ccc(N)cc1", "RAM network inhibition": 2.74}
{"molecule": "Cc1cccc(C2CC(c3ccc(F)cc3)Nc3nc(N)nn32)c1", "note": "(stereo not given)", "RAM network inhibition": 0.31}
{"molecule": "O=C(Nc1nnc(-c2ccc3c(c2)CCCC3)o1)C1CCCCC1", "RAM network inhibition": 4.48}
{"molecule": "O=C(NCCc1csc(-c2cccnc2)n1)c1cccs1", "RAM network inhibition": 0.68}
{"molecule": "C=CC1C(N2CCOCC2)C(C)(C)S1(=O)=O", "note": "(stereo not given)", "RAM network inhibition": -0.28}
{"molecule": "Cc1ccc2c(c1)NCC(C(=O)NC1CCC(C)CC1)O2", "note": "(stereo not given)", "RAM network inhibition": 5.26}
{"molecule": "Cc1ccc(N2CC(c3nc4ccccc4n3C)CC2=O)cc1C", "note": "(stereo not given)", "RAM network inhibition": 3.07}
{"molecule": "CC(=NCCc1ccccc1)C1=C(O)COC1=O", "RAM network inhibition": 2.27}
{"molecule": "COC(=O)c1c(-c2ccc(C)cc2)csc1N", "RAM network inhibition": -1.79}
{"molecule": "O=C1C(=O)N(CCO)C(c2ccccc2)/C1=C(\\O)c1ccccc1", "note": "(stereo not given)", "RAM network inhibition": 0.42}
{"molecule": "CCOc1ccccc1NC(=O)CN(c1cc(C)cc(C)c1)S(=O)(=O)c1c(C)noc1C", "RAM network inhibition": 1.81}
{"molecule": "COc1ccc(OCC(=O)Nc2cc(-c3nn4c(C)nnc4s3)ccc2C)cc1", "RAM network inhibition": 5.36}
